hcDAF-12 act: activators of H. contortus DAF-12 nuclear receptor; HEK293 hcDAF-12 lit1-tk-luc reporter, luminescence; 0% DMSO, 100% Δ7-dafachronic acid; activation, % at 6.8 µM; 1.4% of 370,000 active;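 active = activation above the mean of all tested compounds plus 3 SD, cut at about 5.5% in these data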;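 also: 100% = response to 3 µM Δ7-dafachronic acid high control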
DAX1 inh-1: inhibits human nuclear receptor DAX1. HEK293 Gal4-DAX1 luciferase reporter, luminescence. inhibition, % at 6.75 µM. 0.99% of 340,000 active. P51843. AID 504766;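 active = inhibition above the mean over all tested compounds plus 3 SD, cut at about 4.2% in these data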;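 also: 0% = DAX1-transfected cells with DMSO and 100% = empty-vector control cells with DMSO; inhibition shows as a rise in luminescence from relieved DAX1 repression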
hgDAF12 agonist: activates the H. glycines DAF-12 receptor ligand-binding domain; HEK293 GAL4-hgDAF12 UAS-luciferase reporter, agonist luminescence; normalized to butyrate control; AID 687014; 1.8% of 370,000 active; activation, % at 6.8 µM;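 active = activation above a cutoff set at the mean of all screened compounds plus 3 SD, cut at about 10% in these data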;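 also: 0% = DMSO wells and 100% = sodium butyrate wells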
DAX1 inh-2: DAX1 (NR0B1) inhibition, primary screen. inhibition, % at 6.8 µM. 1.1% of 370,000 active. HEK293T StAR-luciferase reporter, SF-1/DAX-1 repression relief;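 active = inhibition above the mean over all tested compounds plus 3 SD, cut at about 3.6% in these data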;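 also: 0% = DAX-1 cells with DMSO and 100% = cells lacking DAX-1 with DMSO; higher inhibition means more luminescence from relief of DAX-1 repression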
SMARCA2 act: activators of SMARCA2 function; MG213 cells, MMTV-luciferase reporter, dexamethasone, overnight; activation, % at 9.1 µM; 1% of 370,000 active; in the data active = activation above about 7.8%;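 also: 0% = vehicle wells and 100% = reference activator wells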
ssDAF-12 act: activates DAF-12 receptor from parasite S. stercoralis; HEK293 ssDAF-12/GRIP1 lit1-tk-luc reporter, luminescence; % of 3 µM dafachronic acid response; activation, % at 6.8 µM; 1% of 370,000 active;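 active = activation above the mean over all tested compounds plus 3 SD, cut at about 0.9% in these data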;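 also: 0% = DMSO-only wells and 100% = 3 µM delta7-dafachronic acid wells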
hgDAF12 ag: confirmation of H. glycines DAF-12 agonists; shares compounds with hgDAF12 agonist; HEK293 GAL4-hgDAF12 luciferase reporter, agonist mode; percent of butyrate response; AID 743050; activation, % at 6.8 µM; 80% of 3,300 active;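 active = mean activation over triplicate wells above the hit cutoff derived from the earlier primary screen, cut at about 11% in these data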;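 also: 0% = DMSO low control and 100% = 2 mM sodium butyrate high control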
LXRb DAF12 ctr: LXR-beta agonism as DAF-12 counter-screen; shares compounds with hgDAF12 agonist; HEK293 Gal4-LXR luciferase reporter, 24 h; activation, % at 6.8 µM; 3,300 tested, under 10 active; AID 743051;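 active = mean activation of the triplicate above a set limit carried over from the primary screen, none filed active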
Target sequence (P55055 whole entry, looked up, the tested form may be a part): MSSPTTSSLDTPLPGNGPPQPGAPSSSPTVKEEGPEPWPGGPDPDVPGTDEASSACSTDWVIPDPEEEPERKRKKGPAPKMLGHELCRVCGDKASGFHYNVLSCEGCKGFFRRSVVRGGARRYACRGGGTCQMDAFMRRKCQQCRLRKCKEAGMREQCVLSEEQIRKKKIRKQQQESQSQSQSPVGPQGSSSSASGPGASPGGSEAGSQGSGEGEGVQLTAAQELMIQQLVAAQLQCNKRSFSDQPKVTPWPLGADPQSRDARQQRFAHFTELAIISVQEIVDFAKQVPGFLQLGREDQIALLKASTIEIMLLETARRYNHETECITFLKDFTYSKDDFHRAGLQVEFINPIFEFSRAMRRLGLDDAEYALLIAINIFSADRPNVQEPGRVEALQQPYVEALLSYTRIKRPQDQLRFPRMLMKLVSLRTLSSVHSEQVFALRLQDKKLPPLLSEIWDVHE
An asterisk follows results filed as active; . = no result given. The list is not random: actives were taken first. Their share in the collection is about 4.8%.

SMILES | hcDAF-12 act | DAX1 inh-1 | hgDAF12 agonist | DAX1 inh-2 | SMARCA2 act | ssDAF-12 act | hgDAF12 ag | LXRb DAF12 ctr
CC(C)C(=O)OCCCN1CCC2(CCC(c3ccccc3)CC2)C1=O (stereo unspecified) | -2 | . | 2 | 0 | -3 | -1 | . | .
CC(Cc1ccco1)NC(=O)c1ccc(C(F)(F)F)cc1 (stereo unspecified) | 5 | -1 | 14* | 2 | 3 | 1.0* | 16* | 1
Cc1ccc(-c2cc(N)n(-c3ccc(F)cc3)n2)cc1 | 5 | 1 | 15* | 4.3* | 0 | -1 | 10 | 1
Cc1cc(C(=O)NCCc2ccccc2)ccc1[N+](=O)[O-] | 6 | 3 | 13* | 3 | 6 | 0 | 12* | 0
O=C1C=C(c2ccc3c(c2)OCCO3)C[C@@H](c2ccc(F)cc2)C1 | -1 | 1 | 3 | 0 | 3 | -1 | . | .
COc1ccc(C(=O)NCCSC2CCCCC2)cc1 | 3 | 0 | 16* | 2 | 7 | 0 | 11* | 0
N#CCc1nc2n(n1)Cc1ccccc1-2 | 0 | 0 | -1 | 0 | -2 | -1 | . | .
O=C(NNC(=S)Nc1ccc(Br)cc1)c1cccnc1 | 0 | 0 | -1 | 1 | -3 | -1 | . | .
Cc1c(C)c2ccc(OCC(=O)NCc3ccccn3)cc2oc1=O | 2 | 0 | 1 | -4 | -2 | -1 | . | .
O=C(O)c1c(Cl)nc2ccccn12 | -1 | -2 | 2 | -1 | -1 | -1 | . | .
NC(N)=Nc1nc(C2COc3ccccc3O2)cs1 (stereo unspecified) | 5 | 0 | 14* | 2 | 6 | 0 | 18* | 1
Cc1ccc(CNC(=O)[C@@H](Cc2ccccc2)NC(=O)[C@H]2O[C@@H](n3ccc(N)nc3=O)[C@H](O)[C@@H]2O)o1 | -1 | . | 2 | 1 | -2 | -1 | . | .
O=C(Nc1nc2cc3c(cc2s1)OCO3)c1ccco1 | 5 | -5 | 19* | 4 | 1 | 0 | 9 | 1
CCC(C)c1ccc(OCc2ccc(C(=O)OC)o2)cc1 (stereo unspecified) | 4 | 4 | 15* | 3 | -1 | 1.0* | 18* | 1
Cc1ccc(-n2ncc3ccccc3c2=O)cc1Cl | 5 | 4.7* | 19* | 2 | 4 | 1 | 15* | 1
S=C(NCCc1cccc(Cl)c1)NC1CCCCC1 | 4 | 2 | 14* | 3 | 6 | 0 | 11* | 0
O=C(c1cc2ncccn2n1)N1CCc2c([nH]c3ccccc23)C1c1ccccc1F (stereo unspecified) | 2 | 1 | 0 | 1 | -1 | 0 | . | .
NC(=O)c1ccccc1NS(=O)(=O)c1cccs1 | 2 | 0 | 2 | 0 | -2 | -1 | . | .
OCCN=c1cc(-c2ccccc2)oc2ccc(Cl)cc12 | . | 1 | . | . | . | . | . | .
C/C(CC(=O)Nc1ccc(Cl)cc1C(F)(F)F)=N\NC(=O)c1ccccn1 | 4 | 0 | 15* | 2 | 5 | 0 | 6 | 0
O=C1CCCC(O)=C1N=Nc1ccc2c(c1)OCO2 | 5.9* | 3 | 14* | 0 | 8 | -1 | 9 | 1
O=C(Nc1cccc(Cl)c1Cl)c1csc([C@@H]2O[C@H](CO)[C@@H](O)[C@H]2O)n1 | 0 | . | 7 | 2 | 0 | -1 | . | .
CCN(CC)CCNC(=O)c1cc2c(=O)n(CC)c3ccccc3c2s1 | 2 | 1 | 0 | 1 | 5 | -1 | . | .
O=C(CCSc1ccccn1)Nc1ccc(Br)cc1 | 2 | 1 | 14* | 2 | 3 | 1.1* | 11* | 1
O=C(/C=C/c1ccccc1Cl)Nc1cccc(S(=O)(=O)NC2=NCCCCC2)c1 | -3 | -1 | 2 | 0 | 1 | -1 | . | .
SMILES | hcDAF-12 act | DAX1 inh-1 | hgDAF12 agonist | DAX1 inh-2 | SMARCA2 act | ssDAF-12 act | hgDAF12 ag | LXRb DAF12 ctr
COc1ccc(NC(=O)Nc2ccc(F)c(Cl)c2)cc1 | 2 | 0 | 17* | 1 | 1 | -1 | 10 | 0
COc1cc2ccccc2cc1C(=O)NC(=S)Nc1ccc(C(=O)O)cc1 | 0 | 0 | 1 | 0 | 1 | 0 | . | .
COc1ccc2nc(NC(=O)c3cccnc3SC)sc2c1 | 4 | 0 | 17* | 2 | 4 | -1 | 14* | 0
O=C(Nc1ccccc1)O/N=C/c1ccc(F)cc1 | 4 | 3 | 15* | 3 | 5 | 0 | 16* | 1
C#CCNC(=O)C[C@H]1C[C@@]2(C(=O)OC)C(=C[C@H](C(C)(C)C)O[C@@H]2C)N(CCC2=CCCCC2)C1=O | 0 | . | 0 | -1 | -1 | -1 | . | .
Clc1ccc(-c2nnc(-c3ccccc3)o2)c(Cl)c1 | 5 | 1 | 16* | 4.0* | 5 | 0 | 16* | 1
CC(=O)C(/C=N/c1cc(-c2ccc(C)cc2)nn1-c1ccccc1)=C(\C)O | 5.6* | 1 | 19* | 3 | 1 | 1.1* | 10 | 0
Nc1nc(-c2ccc3c(c2)CCCC3)cs1 | 2 | 1 | 16* | 2 | 1 | 0 | 11* | 1
CCOc1ccc2nc(NC(=O)c3ccco3)sc2c1 | 5 | -4 | 16* | 2 | 1 | 0 | 17* | 1
CC(C)(C)c1ccc(C(=O)Nc2cccnc2)cc1 | 5.9* | 2 | 16* | 2 | 5 | 1.5* | 13* | 1
COc1cccc(C2CC=C(C(=O)O)CN2S(=O)(=O)c2ccc(C)cc2)c1 (stereo unspecified) | 0 | . | -1 | 0 | -1 | 0 | . | .
Cc1cccc(NC(=O)C2CCCN2S(=O)(=O)c2cccnc2)c1C (stereo unspecified) | -1 | . | 1 | 0 | 0 | -1 | . | .
COc1ccc(S(=O)(=O)N2CCC(c3nc4ccccc4[nH]3)CC2)cc1 | -1 | 0 | 0 | 0 | -2 | -1 | . | .
CC(=O)CC[C@H]1CC[C@]2(CCCN(Cc3nccn3C)C2)O1 | 0 | . | -3 | 1 | -1 | -1 | . | .
CCOC(=O)N/N=C1\CCc2ccccc21 | 4 | 0 | 15* | 1 | 2 | 0 | 8 | 0
CC(=C\C=O)/C(C)=C/CC[C@@H]1O[C@@H]2C[C@@H]3O[C@](C)(C[C@H]4C[C@H](O)[C@@H]5O[C@@H]6C[C@H](O)[C@@H](C)O[C@@]6(C)CC[C@H]5O4)[C@@H](O)CC[C@@]3(C)O[C@H]2[C@@H](O)[C@@H]1C | -2 | . | -3 | . | . | -1 | . | .
O=S1(=O)c2ccc(N3CCC[C@H]3CO)cc2O[C@H]2CCN1C2 | 0 | . | 0 | -1 | -1 | -1 | . | .
CC(NC(=O)NC(=O)c1ccc(Cl)cc1)c1ccccc1 (stereo unspecified) | -2 | -1 | 0 | -5 | -2 | -1 | . | .
COc1ccc(OC[C@@H](O)CN2CCC(C(O)(c3ccccc3)c3ccccc3)CC2)cc1 | -2 | . | 4 | 1 | -6 | 0 | . | .
Cc1cc(=O)oc2cc(OCC(=O)Nc3nccs3)ccc12 | 5 | 1 | 20* | 2 | 3 | 0 | 18* | 1

Screening results (PubChem)
